GDH-TPI counter – inhibits GDH-TPI coupling enzymes, artifact for Mtb FBA screen. GDH-TPI coupled enzyme counterscreen, NADH absorbance. inhibition, % at 4.8 µM. 1.2% of 360,000 active; in the data active means inhibition above about 30%
Mtb hypoxia inh – reduces hypoxia-regulated biosensor signal in M. tuberculosis; 0.1% of 300,000 active; M. tuberculosis hypoxia-regulated fluorescent reporter, fluorescence; AID 1159583; fluorescence inhibition, % (test concentration not listed); in the data active means fluorescence inhibition mostly above about 23%, no sharp cut-off; inactive means mostly below about 17%
FBA Mtb inh – inhibits M. tuberculosis FBA enzyme; 2.3% of 360,000 active; inhibition, % at 1 µM; AID 588726; purified M. tuberculosis FBA, fluorescence read-out; P9WQA3; in the data active means inhibition above about 27%
Target sequence (P9WQA3 whole entry, looked up): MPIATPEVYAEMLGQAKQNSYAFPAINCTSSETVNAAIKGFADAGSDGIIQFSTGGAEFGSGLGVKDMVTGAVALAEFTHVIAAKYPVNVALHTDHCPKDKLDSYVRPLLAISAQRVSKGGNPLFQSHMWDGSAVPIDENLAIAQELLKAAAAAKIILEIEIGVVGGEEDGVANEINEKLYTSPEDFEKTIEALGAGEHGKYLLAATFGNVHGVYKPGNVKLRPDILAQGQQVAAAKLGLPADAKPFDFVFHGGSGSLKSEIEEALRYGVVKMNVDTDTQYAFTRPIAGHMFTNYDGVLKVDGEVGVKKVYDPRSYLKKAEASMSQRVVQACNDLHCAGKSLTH
Yp Topo-I inh – blocks Yersinia pestis topoisomerase I activity. 0.064% of 360,000 active. activity, % at 10 µM. Y. pestis Topo-I cleavage product accumulation, plate reader. AID 504884; in the data active means activity above about 50%, passing the limit was not always enough
PrPC TRFRET – inhibitors of human cell surface prion protein PrPC; 0.43% of 370,000 active; TR-FRET read-out; inhibition, % at 13.8 µM; P04156; in the data active means inhibition above about 24%
PrP UTR inh – suppresses PrP 5' UTR mRNA reporter expression; cell-based PrP 5' UTR mRNA reporter, plate reader; inhibition, % (no concentration beside the values); 0.35% of 340,000 active; AID 488862; in the data active means inhibition above about 52%
A number is an active result. A selection: hits, their analogues and other compounds. The true share with any hit is near 3.8%.

How did COc1cc(/C=N/Nc2ncnc3sc4c(c23)CCC4)ccc1O do in these assays?
GDH-TPI counter: 47; FBA Mtb inh: inactive; Yp Topo-I inh: inactive; PrPC TRFRET: inactive; PrP UTR inh: inactive

What do the screens show for `Cc1cc(C(=O)NN=Cc2cccs2)no1`?
Mtb hypoxia inh: inactive

How did O=c1nc(NN=Cc2c[nH]c3ccccc23)cn[nH]1 do in these assays?
Mtb hypoxia inh: inactive

How did O=C(CCc1ccc(O)cc1)c1c(O)cc(O)cc1OC1OC(CO)C(O)C(O)C1O (stereo not drawn) do in these assays?
Mtb hypoxia inh: inactive

What do the screens show for `COc1ccc(C=C2SC(=O)NC2=O)cc1`?
Mtb hypoxia inh: inactive

How did COc1ccc(CNC(=S)NN=Cc2ccc(OC)c(OC)c2)cc1 do in these assays?
Mtb hypoxia inh: inactive

Results for O=C(NN=Cc1ccc2c(c1)OCO2)c1ccc(COCC(F)(F)C(F)F)cc1 ?
Mtb hypoxia inh: inactive

How did CCSc1nnc(NC(=O)C(NC(=O)c2cccc(C)c2)C(C)C)s1 (stereo not drawn) do in these assays?
Mtb hypoxia inh: inactive

Results for Cc1c(C)c2c(OCC(=O)N[C@@H](C)C(=O)O)cc3c(c2oc1=O)CCC(C)(C)O3 ?
GDH-TPI counter: inactive; Mtb hypoxia inh: inactive; FBA Mtb inh: active; Yp Topo-I inh: inactive; PrPC TRFRET: inactive; PrP UTR inh: inactive

What do the screens show for `Oc1ccc(C=NN=Cc2ccco2)c(O)c1`?
GDH-TPI counter: 40.5; FBA Mtb inh: inactive; Yp Topo-I inh: inactive; PrPC TRFRET: inactive; PrP UTR inh: inactive

What do the screens show for `Cc1oc2cc3oc(=O)c(CCC(=O)N4CCC(C(=O)O)(c5ccccc5)CC4)c(C)c3cc2c1C`?
GDH-TPI counter: inactive; FBA Mtb inh: inactive; Yp Topo-I inh: inactive; PrPC TRFRET: inactive

How did CCC(=O)Nc1ccc(C(=O)NN=Cc2ccccc2[N+](=O)[O-])cc1 do in these assays?
Mtb hypoxia inh: inactive

What do the screens show for `Clc1ccc(COn2c(-c3ccccc3)nc3ccccc32)cc1`?
GDH-TPI counter: inactive; Mtb hypoxia inh: inactive; FBA Mtb inh: inactive; Yp Topo-I inh: 59; PrPC TRFRET: inactive; PrP UTR inh: inactive

How did CCCN1CCC(=O)N(C(COc2ccccc2)Cc2ccccc2)CC1 (stereo not drawn) do in these assays?
Mtb hypoxia inh: inactive

Results for CCN(CC)c1ccc(C=NNC(=O)c2cnccn2)c(O)c1 ?
Mtb hypoxia inh: inactive

Results for CCN1C(=O)C2C(c3ccc(C)cc3)N3C(=O)N(c4cccc(F)c4)C(=O)[C@@]3(Cc3ccc(Cl)cc3)C2C1=O (stereo partly drawn) ?
Mtb hypoxia inh: inactive

What do the screens show for `C=CC(=O)Nc1cccc(Oc2ccnc3[nH]ccc23)c1`?
GDH-TPI counter: inactive; FBA Mtb inh: 180.0; Yp Topo-I inh: inactive; PrP UTR inh: inactive

What do the screens show for `COc1ccc(C(=O)NCCCn2ccnc2)cc1[N+](=O)[O-]`?
GDH-TPI counter: 32; Mtb hypoxia inh: inactive; FBA Mtb inh: inactive; Yp Topo-I inh: inactive; PrPC TRFRET: inactive; PrP UTR inh: inactive

What do the screens show for `CCn1c(=O)c2cc(C(=O)N3CCOCC3)sc2c2ccccc21`?
GDH-TPI counter: inactive; Mtb hypoxia inh: inactive; FBA Mtb inh: inactive; Yp Topo-I inh: inactive; PrPC TRFRET: inactive; PrP UTR inh: inactive

Results for C/C(=N\Nc1nccnc1Cl)c1ccc(Cl)c(Cl)c1 ?
GDH-TPI counter: 41.4; FBA Mtb inh: inactive; Yp Topo-I inh: inactive; PrPC TRFRET: inactive; PrP UTR inh: inactive

What do the screens show for `COc1ccc(NC(=O)CC(C)=NNC(=O)c2cnccn2)c(OC)c1`?
Mtb hypoxia inh: inactive

Results for Cc1ccc(N/C(N)=N/c2nc(C)cc(N3CCCCC3)n2)c(C)c1 ?
GDH-TPI counter: inactive; FBA Mtb inh: inactive; Yp Topo-I inh: inactive; PrPC TRFRET: 45.1; PrP UTR inh: inactive

What do the screens show for `c1ccc(-c2c3ccccc3nc3[nH]c4ccccc4c23)cc1`?
GDH-TPI counter: inactive; FBA Mtb inh: 31; Yp Topo-I inh: inactive; PrP UTR inh: inactive

Results for COc1ccc2c(C)c(CC(=O)N3CCN(C(=O)C4COc5ccccc5O4)CC3)c(=O)oc2c1 (stereo not drawn) ?
GDH-TPI counter: inactive; Mtb hypoxia inh: inactive; FBA Mtb inh: 144.3; Yp Topo-I inh: inactive; PrPC TRFRET: inactive; PrP UTR inh: inactive

What do the screens show for `CCOC(=O)C=Cc1ccc(C(F)(F)F)cc1S(=O)(=O)NC(C)(C)C`?
Mtb hypoxia inh: inactive

Results for COP(=O)(OC)c1nc(-c2cccc3ccccc23)oc1NCCc1ccccc1 ?
GDH-TPI counter: inactive; Mtb hypoxia inh: inactive; FBA Mtb inh: active; Yp Topo-I inh: inactive; PrPC TRFRET: inactive; PrP UTR inh: inactive

How did CCN(CC)S(=O)(=O)c1ccc(OC)c(NC(=O)/C=C/c2ccco2)c1 do in these assays?
GDH-TPI counter: 35; Mtb hypoxia inh: inactive; FBA Mtb inh: inactive; Yp Topo-I inh: inactive; PrPC TRFRET: inactive; PrP UTR inh: inactive

What do the screens show for `Cc1noc(NS(=O)(=O)c2ccc(NC=CC(=O)c3ccccc3)cc2)c1C`?
Mtb hypoxia inh: inactive

What do the screens show for `Cn1c(C(=O)NN)cc2cc(OCc3ccccc3)ccc21`?
GDH-TPI counter: 31.0; Mtb hypoxia inh: inactive; FBA Mtb inh: inactive; Yp Topo-I inh: inactive; PrPC TRFRET: inactive

Results for CCC(C)NC(=O)c1cccc(OCc2c(C)noc2C)c1 (stereo not drawn) ?
GDH-TPI counter: inactive; Mtb hypoxia inh: inactive; FBA Mtb inh: inactive; Yp Topo-I inh: inactive; PrPC TRFRET: inactive; PrP UTR inh: inactive

Results for COc1ccccc1C(=O)NC(=O)COC(=O)c1nccnc1N ?
GDH-TPI counter: inactive; Mtb hypoxia inh: inactive; FBA Mtb inh: 144; Yp Topo-I inh: inactive; PrPC TRFRET: inactive; PrP UTR inh: inactive

What do the screens show for `COc1ccc(/C=C(\NC(=O)c2cccs2)C(=O)Nc2ccc(C)cc2)cc1OC`?
GDH-TPI counter: 52; Mtb hypoxia inh: inactive; FBA Mtb inh: inactive; Yp Topo-I inh: inactive; PrPC TRFRET: inactive; PrP UTR inh: inactive

What do the screens show for `CC(Oc1cc2oc(=O)c3c(c2cc1Cl)CCC3)C(=O)NCc1cccnc1` (stereo not drawn)?
GDH-TPI counter: inactive; Mtb hypoxia inh: inactive; FBA Mtb inh: inactive; Yp Topo-I inh: inactive; PrPC TRFRET: inactive; PrP UTR inh: inactive

What do the screens show for `Cc1ccccc1-c1c(C)oc2cc(O)ccc2c1=O`?
GDH-TPI counter: inactive; Mtb hypoxia inh: inactive; FBA Mtb inh: active; Yp Topo-I inh: inactive; PrPC TRFRET: inactive; PrP UTR inh: inactive

How did CC=C(C)C(=O)OC1c2cc3c(c(OC)c2-c2c(cc(OC)c(OC)c2OC)C(OC(C)=O)C(C)C1C)OCO3 (stereo not drawn) do in these assays?
Mtb hypoxia inh: inactive

How did Cc1nc2sc(-c3ccccc3)cc2c(=O)n1N do in these assays?
GDH-TPI counter: 47; Mtb hypoxia inh: inactive; FBA Mtb inh: inactive; Yp Topo-I inh: inactive; PrPC TRFRET: inactive

How did C#CCOCCOCCOCCNc1nc(N2CCOCC2)nc(N2CCN(C(=O)C(C(C)CC)n3cc(CCCN=C(N)N)nn3)CC2)n1 (stereo not drawn) do in these assays?
Mtb hypoxia inh: inactive
